30 molecules from PubChem BioAssay (NCI) can be followed below.

Common to all, as to test: NCI-60 one-dose screen, 48 h (100 = growth as untreated, 0 = no growth, -100 = all killed)
Conditions in all cases: 10 µM unless noted

The test system of experiment [1] is T-47D breast.
The test system of experiment [2] is BT-549 breast.
The subject of experiment [3] is MDA-MB-435 melanoma.
For experiment [4], the system named is SW-620 colon.
In experiment [5] the test system is MCF7 breast.
Experiment [6] deals with HCT-116 colon.
Experiment [7] relates to HCC-2998 colon.
In experiment [8] the test system is KM12 colon.

The panel holds about 83,000 compounds, 20% with a hit somewhere; the sample as a whole holds those more often.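 Compound tested at a single concentration for 48 hours in 96-well plates; a percent growth value below 10 was scored as active.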 Values without a mark were called inactive. Active and inactive are the calls of the source.

Regarding `CN1C(=O)CNC(=O)[C@H](NC(=O)c2nc3ccccc3cc2O)CSSC[C@H]1C(=O)NCCCc1nc2ccccc2cc1O`, the growth is 78% in experiment [1]; 75.8% in experiment [2]; 44% in experiment [3]; 48.2% in experiment [4]; 55.1% in experiment [5]; 70% in experiment [6]. For the same molecule, the growth in experiment [7] was 74.7%; in experiment [8], 27%.
`Cc1cc(=O)[nH]c(=O)n1Cc1cn(-c2c3ccccc3nc3ccccc23)nn1`: the growth in experiment [1] is -5.49% (active); in experiment [2], 90%; in experiment [3] it was 95.6%; in experiment [4] it was 83.9%; in experiment [5] it was 2.54% (active); in experiment [6] it was 63.1%. The growth in experiment [7] is 62.5%; in experiment [8], 98.6%.
As for `COc1cc(C(=O)c2cc(C)c3[nH]c4ccc(O)cc4c3c2C)cc(OC)c1OC`, the growth is 38.5% in experiment [1]; -1.57% (active) in experiment [2]; -6.06% (active) in experiment [3]; 31.2% in experiment [4]; 11% in experiment [5]; -5.93% (active) in experiment [6]. The growth is 20.6% in experiment [7] and 4.49% (active) in experiment [8].
With `COc1cc(C2CC(c3ccc(SC)cc3)=NN2C(C)=O)cc(OC)c1OC` (stereo not given), the growth in experiment [1] is 72.1%; in experiment [2], 36.4%; in experiment [3], -28.5% (active); in experiment [4], 38.5%; in experiment [5], 41.9%; in experiment [6] it was 41.5%. The results for the growth in experiment [7] and in experiment [8] were 61% and 39.4%, respectively.
For the molecule `CC1CN(C2CCCCC2)C(=S)N(c2ccccc2)C1=O` (stereo not given), the growth was 103% in experiment [1]; 108% in experiment [2]; 105% in experiment [3]; 103% in experiment [4]; 96.1% in experiment [5]; 101% in experiment [6]. Moreover, the growth was 100% in experiment [7] and 97.3% in experiment [8].
For the molecule `COc1ccc2sc3c(NCCCNCCO)nc4ccccc4c3c(=O)c2c1`, the growth in experiment [1] is 86.5%; in experiment [2] it was 81.7%; in experiment [3] it was 10.6%; in experiment [4] it was -83.2% (active); in experiment [5], 25.7%; in experiment [6], -79.3% (active). Besides, the values for the growth in experiment [7] and in experiment [8] were -84.3% (active) and -15.6% (active), respectively.
In the case of `COc1ccc2c(c1)/C(=C/c1sc(=S)n(Cc3ccco3)c1O)C=N2`, the growth is 45.3% in experiment [1]; 7.24% (active) in experiment [2]; -32.7% (active) in experiment [3]; 28.1% in experiment [4]; 21.8% in experiment [5]; 11.9% in experiment [6]. The growth in experiment [7] is 44.7%; in experiment [8], 23.9%.
Turning to `Nc1ccccc1-c1cc2c(c3c1[nH]c1ccccc13)CCCCC2`, the growth is 86.8% in experiment [1]; 108% in experiment [2]; 112% in experiment [3]; 96.2% in experiment [4]; 76% in experiment [5]; 76.3% in experiment [6]. In addition, the growth is 106% in experiment [7] and 88.9% in experiment [8].
Turning to `COc1ccc2c(c1)C(C)Cc1c(ncnc1-n1c(C)nc3ccccc31)N2C` (stereo not given), the growth in experiment [1] was 36.6%; in experiment [2], 51.7%; in experiment [3], -30.7% (active); in experiment [4], 12%; in experiment [5], 15.4%; in experiment [6], 36.3%. Further, the growth in experiment [7] is 41.3%; in experiment [8], 28.7%.
As to `CC(=O)O.CN1[CH-]N(Cc2ccc(C#N)cc2)c2ccccc21.[Ag+]`, the growth in experiment [1] was 69.7%; in experiment [2] it was 102%; in experiment [3] it was 106%; in experiment [4] it was 57.9%; in experiment [5], 97%; in experiment [6], 105%. Moreover, the figures for the growth in experiment [7] and in experiment [8] were 113% and 86.9%, respectively.
In the case of `COc1cc2cc(Oc3ccc(NC(=O)Nc4ccc(F)c(C(F)(F)F)c4)cc3)c(C)nc2cc1OCCN1CCOCC1`, the growth in experiment [1] is 21.8%; in experiment [2], 40.3%; in experiment [3], 16.5%; in experiment [4], 15.5%; in experiment [5] it was 3.62% (active); in experiment [6], 9.66% (active). For the same molecule, the growth in experiment [7] is 44.9%; in experiment [8], 11.2%.
Turning to `O=c1c2cccc(Cl)c2sc2c(NCCCNCCO)nc3ccccc3c12`, the growth in experiment [1] is 42.7%; in experiment [2] it was 80.1%; in experiment [3], -87.1% (active); in experiment [4] it was -97.6% (active); in experiment [5], 15.3%; in experiment [6] it was -58.9% (active). Also, the growth is -88% (active) in experiment [7] and -62.1% (active) in experiment [8].
Consider `CNC(=O)c1cc(-n2ccc3cc(NC(=O)c4ccc(N5CCOCC5)c(C(F)(F)F)c4)ccc32)ccn1`, for which the growth in experiment [1] was 25.8%; in experiment [2], 43.8%; in experiment [3], 76.4%; in experiment [4], 75.9%; in experiment [5], 60.6%; in experiment [6], 38.7%. The growth was 63.8% in experiment [7] and 17.7% in experiment [8].
Take `O=c1c2cc(F)ccc2sc2c(N3CCNCC3)nc3ccccc3c12`: the growth in experiment [1] was 27.9%; in experiment [2] it was 90.8%; in experiment [3], -87.1% (active); in experiment [4] it was -87.1% (active); in experiment [5], -74.1% (active); in experiment [6], -46.3% (active). The growth is -92.1% (active) in experiment [7] and -82.4% (active) in experiment [8].
`O=C1NC(=O)C(c2ccccc2)(c2ccccc2)N1Cc1cn(-c2c3ccccc3nc3ccccc23)nn1`: the growth was 63.6% in experiment [1]; 81.5% in experiment [2]; 94.4% in experiment [3]; 85.6% in experiment [4]; 73.9% in experiment [5]; 68.1% in experiment [6]. The growth was 104% in experiment [7] and 91.2% in experiment [8].
Consider `CC(=O)CC[C@H]1C(=O)N[C@@H](C(C)C)C(=O)N[C@@H](Cc2cc(O)cc(F)c2)C(=O)N2CCC[C@H](N2)C(=O)O[C@H](/C(C)=C/C=C/C(=O)OC(C)(C)C)C/C=C/C=C/[C@H](O)[C@H](C)[C@H]1O`, for which the growth was 55% in experiment [1]; 39.6% in experiment [2]; 43% in experiment [3]; 25.4% in experiment [4]; 48.2% in experiment [5]; 26.6% in experiment [6]. Also, the growth in experiment [7] is 51.8%; in experiment [8], 34.1%.
As for `CC(=O)OC[C@H]1OC(Sc2sc(C(=O)c3ccc(C)cc3)c(N)c2-c2nc3ccccc3s2)[C@H](OC(C)=O)[C@@H](OC(C)=O)[C@@H]1OC(C)=O` (stereo not given in full), the growth is 69.7% in experiment [1]; 83.4% in experiment [2]; 77.4% in experiment [3]; 53.4% in experiment [4]; 73.6% in experiment [5]; 39.3% in experiment [6]. Further, the growth in experiment [7] is 94.2%; in experiment [8], 80.6%.
For `CN1C(=O)N(C)C2Nn3c(s/c(=C\c4ccccc4)c3=O)=NC21` (stereo not given), the growth in experiment [1] was 98.2%; in experiment [2] it was 97.1%; in experiment [3] it was 85.9%; in experiment [4], 96.9%; in experiment [5], 87.1%; in experiment [6], 88.8%. Moreover, the growth in experiment [7] was 104%; in experiment [8], 97.5%.
Take `Cc1ccc(C(=O)NCCNc2nccc(-c3c(-c4cccc(F)c4)nc4sccn34)n2)cc1`: the growth in experiment [1] was 42.4%; in experiment [2] it was 55.2%; in experiment [3], 41.6%; in experiment [4], 61.8%; in experiment [5] it was 27.2%; in experiment [6], 27%. Besides, the values for the growth in experiment [7] and in experiment [8] were 64.2% and 77.5%, respectively.
Take `NC1=NC(c2cccc(Br)c2)c2sc3ccc(Cl)cc3c2N1` (stereo not given): the growth was 88.8% in experiment [1]; 122% in experiment [2]; 98.2% in experiment [3]; 103% in experiment [4]; 75.4% in experiment [5]; 97.9% in experiment [6]. Also, the values for the growth in experiment [7] and in experiment [8] were 114% and 93.7%, respectively.
In the case of `NCCCNc1nc2ccccc2c2c(=O)c3cc(OC(F)(F)F)ccc3sc12`, the growth is -9.69% (active) in experiment [1]; 93.1% in experiment [2]; -79.2% (active) in experiment [3]; -75.8% (active) in experiment [4]; -70.1% (active) in experiment [5]; -83.4% (active) in experiment [6]. Moreover, the growth is -88.1% (active) in experiment [7] and -89.3% (active) in experiment [8].
Turning to `Cc1cccc(OCC(O)CN2CCN(c3ccc(Cl)cc3)CC2)c1` (stereo not given), the growth in experiment [1] is 107%; in experiment [2], 99.6%; in experiment [3] it was 111%; in experiment [4], 104%; in experiment [5], 87.5%; in experiment [6], 86.7%. In addition, the results for the growth in experiment [7] and in experiment [8] were 110% and 106%, respectively.
Regarding `NCCOc1ncccc1/C=C1\c2ccccc2-c2ccc(C(F)F)cc21`, the growth in experiment [1] is 51.5%; in experiment [2], 87.3%; in experiment [3], 82.3%; in experiment [4], 38.4%; in experiment [5] it was 21.6%; in experiment [6], 42.1%. The figures for the growth in experiment [7] and in experiment [8] were 24.2% and 78.8%, respectively.
In the case of `COc1ccc2nc(NC(=O)c3cccnc3Nc3ccc(S(N)(=O)=O)cc3)sc2c1`, the growth in experiment [1] was 84.6%; in experiment [2] it was 84.7%; in experiment [3] it was 91.5%; in experiment [4], 109%; in experiment [5], 110%; in experiment [6] it was 93.5%. Moreover, the growth was 114% in experiment [7] and 97.8% in experiment [8].
Consider `C=C1C(=O)O[C@H]2[C@H]1CC/C(COC(=O)CCC(=O)NCCOCCOCC(=O)Nc1ccc(OC)c(C(N)=O)c1O)=C\CC[C@@]1(C)O[C@@H]21`, for which the growth in experiment [1] is 87.1%; in experiment [2], 85.9%; in experiment [3], 97.8%; in experiment [4], 64.2%; in experiment [5], 74.6%; in experiment [6], 69.5%. For the same molecule, the growth in experiment [7] was 112%; in experiment [8] it was 102%.
With `O=C(Nc1ccc(F)cc1F)c1cc(F)ccc1O`, the growth is 6.93% (active) in experiment [1]; 8.69% (active) in experiment [2]; 14.6% in experiment [3]; 20.8% in experiment [4]; 4.23% (active) in experiment [5]; 12.8% in experiment [6]. Also, the growth in experiment [7] was 27.9%; in experiment [8], 8.7% (active).
`Cc1nc2nc(SCC(=O)O)[nH]c2c(=O)[nH]1`: the growth in experiment [1] is 96.7%; in experiment [2] it was 97.2%; in experiment [3] it was 107%; in experiment [4], 98.5%; in experiment [5], 93.2%; in experiment [6] it was 104%. The growth in experiment [7] was 101%; in experiment [8], 105%.
With `COc1ccc2cc(C(C)C(=O)Nc3ccc(-c4n[nH]c(=S)n4C4CCCCC4)cc3)ccc2c1` (stereo not given), the growth in experiment [1] is 69.7%; in experiment [2], 90.9%; in experiment [3], 62.4%; in experiment [4], 92.2%; in experiment [5], 48.3%; in experiment [6], 48.6%. The growth in experiment [7] is 70.5%; in experiment [8] it was 55.9%.
Take `CS(=O)(=O)N(c1cc(-c2ccc3ncnc(Nc4ccc(F)c(Cl)c4)c3c2)cnc1Cl)S(C)(=O)=O`: the growth in experiment [1] was -11% (active); in experiment [2], 22%; in experiment [3], 43.8%; in experiment [4], 46.3%; in experiment [5], 12%; in experiment [6], 45.1%. Also, the results for the growth in experiment [7] and in experiment [8] were 45.1% and 67.1%, respectively.
In the case of `O=C(N=c1oc2ccccc2cc1-c1cc2ccccc2[nH]1)Nc1ccc(Cl)cc1`, the growth was 91.1% in experiment [1]; 90.7% in experiment [2]; 104% in experiment [3]; 95.5% in experiment [4]; 83.5% in experiment [5]; 89.2% in experiment [6]. Besides, the growth is 99.7% in experiment [7] and 99.2% in experiment [8].
